Source: PubChem BioAssay
Hits are enriched below; roughly 4% of the tested compounds scored in any of these assays.
GDH-TPI counter: GDH-TPI coupling enzyme inhibitors, primary screen, artefact control for M. tuberculosis FBA inhibitor project, biochemical, absorbance, full deck | GDH-TPI coupled enzyme counterscreen, NADH absorbance | inhibition, % at 4.8 µM | hit rate 1.2% among 360,000 | AID 588335, 2011; in the data active = inhibition above about 30%
UGM FP inh: M. tuberculosis UGM enzyme inhibitors, primary screen, biochemical, fluorescence polarization, single point | UDP-galactopyranose mutase (Mycobacterium tuberculosis (strain ATCC 25618 / H37Rv)), … | purified UGM, fluorescence polarization probe displacement | inhibition, % at 10 µM | hit rate 0.06% among 320,000 | AID 504406, 2011; in the data active = inhibition above about 10%, passing the limit was not always enough; inconclusive = no clear call, values can overlap the other calls
RecA splice inh: Mtb RecA intein splicing inhibitors, primary screen, biochemical, fluorescence, HTS; Protein RecA (Mycobacterium tuberculosis (strain ATCC 25618 / H37Rv)), P9WHJ3; cell-free RecA intein splicing; inhibition, % (concentration not given with the values); hit rate 0.75% among 290,000; AID 2221, 2009; in the data active = inhibition above about 30%; inconclusive = no clear call, values can overlap the other calls
Mtb bLac sens: beta-lactam sensitization of Mtb H37Rv, H37Rv | hit rate 0.27% among 330,000 | M. tuberculosis H37Rv growth with meropenem, percent inhibition | inhibition, % at 25 µM; call rule not given here;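 note: growth measured after seven days incubation then overnight dye step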
Rv3671c protease: Rv3671c serine protease inhibitors, primary screen, biochemical, fluorescence polarization, M. tuberculosis H37Rv; P9WHR9; inhibition, % at 5.96 µM; hit rate 0.048% among 320,000; AID 2606, 2010; in the data active = inhibition above about 38%;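 note: extracellular domain of Rv3671c used as enzyme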
FBA Mtb inh: Mtb FBA enzyme inhibitors, primary screen, biochemical, fluorescence, strain H37Rv; purified M. tuberculosis FBA, fluorescence read-out; inhibition, % at 1 µM; hit rate 2.3% among 360,000; AID 588726, 2011; in the data active = inhibition above about 27%
Target sequence (P9WQA3 whole entry, looked up): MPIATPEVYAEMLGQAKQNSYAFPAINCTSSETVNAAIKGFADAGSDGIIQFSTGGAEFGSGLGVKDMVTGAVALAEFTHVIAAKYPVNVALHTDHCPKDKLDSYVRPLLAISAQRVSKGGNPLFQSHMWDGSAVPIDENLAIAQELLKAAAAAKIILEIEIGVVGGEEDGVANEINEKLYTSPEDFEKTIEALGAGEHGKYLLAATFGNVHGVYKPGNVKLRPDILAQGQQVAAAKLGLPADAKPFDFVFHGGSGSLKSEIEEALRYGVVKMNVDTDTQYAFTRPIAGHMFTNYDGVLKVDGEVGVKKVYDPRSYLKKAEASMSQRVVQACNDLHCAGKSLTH
Large screens that a line does not name were inactive; ! = not active in a repeat.

COc1ccc(Br)c(C=O)c1OS(=O)(=O)c1ccc(C)cc1	none (no result: UGM FP inh, RecA splice inh, Mtb bLac sens, Rv3671c protease)
CCc1ccc2c(CN3CCN(Cc4ccccc4)CC3)cc(=O)oc2c1	none
O=C(NC1CC1)c1cc(-c2ccco2)nc2ccccc12	FBA Mtb inh 63.0 (no result: UGM FP inh, Mtb bLac sens, Rv3671c protease)
O=C(N/N=C/c1ccc2c(c1)OCO2)c1cccc(NC(=O)c2ccccc2Cl)c1	none (no result: RecA splice inh)
O=C(C1CCN(S(=O)(=O)c2c(Cl)cccc2Cl)CC1)N1CCCCCCC1	none
O=C(/C=C/c1ccco1)NC(=S)Nc1cccc(-c2nc3ccccc3s2)c1	GDH-TPI counter 38
O=C1/C(=C/c2ccccc2F)SC(=S)N1CC(=O)N1CCCCC1c1cccnc1 (stereo unspecified)	RecA splice inh 32
COC(=O)C1=C(C)NC2=C(C(=O)CCC2)C1c1ccc(-c2ccsc2C(=O)OC)o1 (stereo unspecified)	GDH-TPI counter 49.7
O=C1NC(=O)/C(=C/c2cccc3ccccc23)S1	GDH-TPI counter 37
Cc1nnc(NC(=O)c2cc(-c3ccco3)nc3ccccc23)s1	none
CCC1=CC(c2ccccc2)n2ncnc2N1 (stereo unspecified)	FBA Mtb inh 35
COc1cccc2[nH]c3c(N4CCC5(CC4)OCCO5)ncnc3c12	FBA Mtb inh 149
COC(=O)C1=CN(CCCN2CCCC2=O)C=C(C(=O)OC)C1c1ccccc1C(F)(F)F	FBA Mtb inh 123
O=C(Nc1nncs1)c1cc(S(=O)(=O)N2CCCCC2)ccc1Cl	none
O=C(N/N=C/c1ccc2c(c1)OCO2)c1ccc(NS(=O)(=O)c2cccs2)cc1	GDH-TPI counter 33
CC(C)(C)c1ccc(/C=C2\SC(=O)N(CCNC(=O)c3cccc(S(=O)(=O)N4CCOCC4)c3)C2=O)cc1	RecA splice inh 31
Nc1c(C(=O)NCc2ccc3c(c2)OCO3)c2nc3ccccc3nc2n1CCCN1CCOCC1	none (no result: RecA splice inh)
COc1cc(/C=C(/C#N)C(=O)Nc2ccccc2)ccc1OCc1ccc(C(=O)O)cc1	none
CCN(C(=O)COC(=O)c1ccccc1NCCO)c1cccc2ccccc12	FBA Mtb inh 113.6 (no result: UGM FP inh)
CCOc1ccccc1N(CC(=O)Nc1ccccc1C(=O)N1CCCC1)S(C)(=O)=O	none
Oc1cccc(/C=N/Nc2ncnc3c2ncn3Cc2ccccc2)c1	GDH-TPI counter 36.7
N#CC(C(=O)NC1CCCCC1)c1nc2ccccc2nc1N1CCN(c2ccc(F)cc2)CC1 (stereo unspecified)	none (no result: GDH-TPI counter, UGM FP inh, Mtb bLac sens, Rv3671c protease, FBA Mtb inh)
CCN1CCN(c2c(S(=O)(=O)c3ccc(C)c(C)c3)cnc3ccc(F)cc23)CC1	none
O=c1cc(C(F)(F)F)[nH]c2c(C(F)(F)F)cccc12	FBA Mtb inh active
COc1ccc(N2CC(C(=O)Nc3ccccc3N3CCCC3)CC2=O)c(OC)c1 (stereo unspecified)	none
COc1ccc(C(=O)N/C(=C/c2cccs2)C(=O)NC(C)(C)C)cc1OC	none
CC(C)C1Oc2cc3oc(=O)ccc3cc2C1=O (stereo unspecified)	FBA Mtb inh 115
CCS(=O)(=O)Nc1cccc(-c2nc3cccnc3s2)c1	none
CCN(CC)c1ccc(C=Nc2cccc(S(=O)(=O)N3CCOCC3)c2)c(O)c1	GDH-TPI counter 61 (no result: RecA splice inh)
CC(C)Cn1c(-c2cccs2)nc2nc3ccccc3nc21	FBA Mtb inh active
O=C(NCc1ccccc1C(F)(F)F)C1CCC(=O)N(C2CC2)C1 (stereo unspecified)	none
Clc1ccc(-c2ccc(C=Nc3ccc(N4CCOCC4)cc3)o2)c(Cl)c1	none
O=C(Nc1ccccc1C(=O)Nc1nccs1)c1ccccc1	none (no result: GDH-TPI counter, UGM FP inh, RecA splice inh, Mtb bLac sens, Rv3671c protease)
COc1ccccc1N1CCN(C(=O)C2CCN(S(=O)(=O)c3ccccc3F)CC2)CC1	none (no result: RecA splice inh)
Cc1cc(C)c2c(n1)nn1c(NCCOCCO)cc(C)nc21	FBA Mtb inh active
CN(C)c1ccc(N=Cc2nc(-c3ccccc3)oc2O)cc1	UGM FP inh 14.8
Cc1ccccc1N(CC(=O)NCC1CCCO1)C(=O)CCC(=O)Nc1nccs1 (stereo unspecified)	none
Cc1ccc(-n2c(N)c(C(=O)Nc3ccccc3F)sc2=S)cc1C	GDH-TPI counter 32.9
Cc1ccccc1-n1c(O)c(C=NC2CCS(=O)(=O)C2)c2ccccc2c1=O (stereo unspecified)	none
COc1ccc(N=Cc2ccc(N(CCC#N)CCC#N)cc2)cc1	GDH-TPI counter 49.1 (no result: UGM FP inh, RecA splice inh, Mtb bLac sens, Rv3671c protease)
COc1cc2oc(=O)c(Br)c(C)c2c(OC)c1OC	none (no result: RecA splice inh)
O=C(c1nnsc1S(=O)(=O)c1ccc(Cl)cc1)N1CCOCC1	none (no result: UGM FP inh, Mtb bLac sens, Rv3671c protease)
CN(C)/C=C1\N=C(c2ccc3c(c2)OCO3)OC1=O	GDH-TPI counter 53
Cc1ccc(C(=O)Nc2nc(-c3ccccn3)cs2)s1	none (no result: RecA splice inh)
COc1ccc2cc(C(N)=O)/c(=N\NC(=O)c3ccccc3)oc2c1	FBA Mtb inh 112.2
COc1ccc(/C=C2\SC(N3CCCCC3)=NC2=O)cc1	GDH-TPI counter 47.4
N#Cc1nc(-c2ccccc2F)oc1NCCc1ccccn1	none
COc1ccc(-n2nc3c(c2NC(=O)CCCl)CSC3)cc1	none (no result: Rv3671c protease)
O=C(Nc1nc2ccc(S(=O)(=O)N3CCCC3)cc2s1)c1cccs1	none
O=C(Nc1nc(-c2ccccn2)cs1)c1ccc(Cl)s1	GDH-TPI counter 36
O=C(Nc1ccc2nn(-c3ccccc3)nc2c1)c1ccco1	GDH-TPI counter 33
CCCCn1c(N)c(S(=O)(=O)c2ccc(C)cc2)c2nc3ccccc3nc21	FBA Mtb inh 116.4
CN(C)c1nc(NCc2ccccc2)nc(Oc2ccc(=O)[nH]n2)n1	none
CC(C)c1ccc(NC(=S)N2CCCC2)cc1	none
Cc1ccc(/C=N/NC(=O)c2c[nH]c3ccccc23)o1	GDH-TPI counter 59.3
Cc1ccc(NC(=O)CN2C(=O)S/C(=C\c3ccc(OCC(=O)O)c(Br)c3)C2=O)cc1	none
Cc1cc(-c2ccc(C(C)C)c(S(=O)(=O)Nc3cc(C)on3)c2)on1	none
CN1c2ccccc2C(C)(C)C12C=Nc1c(cc(N3CCOCC3)c3ccccc13)O2 (stereo unspecified)	RecA splice inh 45.7 (no result: UGM FP inh, Mtb bLac sens, Rv3671c protease)
COc1ccccc1CNC(=O)C1CCCN(S(=O)(=O)c2cnc[nH]2)C1 (stereo unspecified)	none (no result: RecA splice inh)
CN(C)CCC(=O)N1C/C(=C/c2ccccc2)C(=O)/C(=C\c2ccccc2)C1	GDH-TPI counter 35.3 (no result: UGM FP inh, RecA splice inh, Mtb bLac sens, Rv3671c protease)
CC(C)(C)Cc1c(C2CCCCC2)nc2ccc(Cl)cn12	none (no result: GDH-TPI counter, UGM FP inh, RecA splice inh, Mtb bLac sens, Rv3671c protease)
C[C@H](NS(=O)(=O)c1ccc2c(c1)OCCCO2)C(=O)N1CCN(Cc2ccc(C#N)cc2)CC1	none (no result: RecA splice inh)
COC(=O)c1cccc(NS(=O)(=O)c2ccc(NC(C)=O)cc2)c1C	none
Cc1cc2oc(=O)cc(COC(=O)c3n[nH]c4ccccc34)c2cc1C	none
O=C(/C=C/c1ccc(O)c(O)c1)O[C@@H]1C[C@](O)(C(=O)O)C[C@@H](O)[C@H]1O	GDH-TPI counter 49.8!
CCOC(=O)C1CCN(C(=O)c2cc3cc4ccc(C)cc4nc3o2)CC1	GDH-TPI counter 31.6
CCCCc1nnc(NC(=O)c2ccc(N3CCCC3=O)cc2)s1	none
